The values below come from PubChem BioAssay (NCATS).

Inconclusive results are not listed. Values without a mark were called inactive. Calls follow the shape of the dose curve; as a rule, active = well fitted activation curve with a large enough effect; inconclusive = small, poorly fitted or top-dose-only effect; inactive = flat fitted curve, though single readings scatter.

The assay in a line: Primary redox qHTS assay for identification of artifact compounds. (AID 1845223).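 Also: 0% = DMSO and 100% = reference compound.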 The conditions noted are these: Amplex Red/HRP redox cycling with DTT, fluorescence; series mostly up to 53.8 µM; redox activity (% of DA3003): at the top concentration. A digest of the protocol:
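Redox-cycling detection via DTT (250 uM final) oxidation coupled to Amplex Red (25 uM)/HRP (250 mU/mL) in HBSS. 15 min preincubation plus 30 min after DTT, room temperature. Ex/Em 525/598 nm; 4-parameter Hill fit against DMSO and 10 uM DA3003.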
A general note: qHTS replaces the single test concentration by a dilution series.
For the compound `Cc1cc(C)nc(SCC(=O)Nc2ncc(Cc3cccc4ccccc34)s2)n1`, the “redox activity (% of DA3003)” value was -5.55%.
Then `C=C(C)C(=O)OC1CC(CO)CCC/C(CO)=C/C2OC(=O)C(=C)C21` (configuration not stated), with 0.214%.
Consider `CC1OC(OC2C(O)COC(O[C@@H]3[C@@H](O)[C@@H](O)[C@H](OC4C(OC(=O)[C@]56CCC(C)(C)CC5C5=CCC7[C@@]8(C)C[C@H](O)[C@H](OC9OC(CO)C(O)C(O)C9O)[C@@](C)(CO)C8[C@H](O)C[C@@]7(C)[C@]5(C)CC6)OCC(O)C4O)O[C@H]3C)C2O)C(O)C(O)C1O` (some centres not stated), for which the redox activity (% of DA3003) was 3.65% [at 11.5 µM].
Then `C/C=C/C=C/C(=O)O[C@@H]1C=C2COC(=O)[C@]2(O)[C@@]2(C)CCCC(C)(C)[C@H]12`, with 2.23%; and `CC1(C)CCC(C)(C)c2cc(C#Cc3ccc(C(=O)O)cc3)ccc21`, with -5.47%; and `CC(=O)Nc1cccc(-c2csc(Nc3cc(C)ccn3)n2)c1`, with -2.56%.
With `C=C1C(=O)O[C@H]2C3=C(C)CCC[C@]3(C)C(=O)C[C@@H]12`, the “redox activity (% of DA3003)” value is -2.15%.
Then `O=C(Nc1ccccc1C(=O)Nc1ccc(CCO)cc1)c1ccc([N+](=O)[O-])cc1`, with -10.4%; and `O=C(O)CCc1nccc2c1[nH]c1ccccc12`, with -3.82%.
On to `N#CC(CCCN1CCN(/N=C/c2cccnc2)CC1)(c1ccccc1)c1ccccc1`, for which the “redox activity (% of DA3003)” value was -4.99%.
Then `CC(=O)OC1C(OC(=O)c2ccccc2)C2C(=C(C)CCC2(C)C)C23CCC(C)(C2)C(=O)CC13` (configuration not stated), with 7.02% [at 25.6 µM]; and `CC1(C)SCCN(S(=O)(=O)c2ccc(Oc3ccncc3)cc2)[C@H]1C(=O)NO`, with 11.1%; and `COc1ccc(S(=O)(=O)N2CCC[C@H]2C(=O)Nc2cc(C)cc(C)c2)cc1`, with 13.7%.
Then `O=C(Nc1cc(C(F)(F)F)cc(C(F)(F)F)c1)c1cnc(Cl)nc1C(F)(F)F`, with -0.248%; and `CC(C)(C)Oc1ccc(OCC2Cc3ccccc3CN2C(=O)c2cccc3ccccc23)cc1` (configuration not stated), with -3.71%.
Then `CNc1ccc([N+](=O)[O-])c(Nc2ccc3[nH]ncc3c2)n1`, with -4.1%; and `C=C1C(=O)O[C@@H]2C=C(COC(C)=O)CC/C=C(\CO)CC[C@@H]12`, with -2.86%; and `COC1C(O)C(OC2CCC3(C)C(CCC45CCC6C7(COC(=O)C7)OC4(O)C6(C)CCC35)C2)OC(C)C1OC1OC(CO)C(OC2OC(CO)C(O)C(O)C2O)C(O)C1O` (configuration not stated), with 3.19% [at 11.5 µM].
For `O=C(NO)c1ccc(CC(=O)N(CCO)c2ccccc2)cc1`, the “redox activity (% of DA3003)” value was -3.9%.
Then `CC(C)NCCCn1c(Sc2cc3c(cc2I)OCO3)nc2c(N)ncnc21`, with -6.11%; and `C=CCc1ccc(OC(C)Cc2ccc(OC)c(OC)c2)c(OC)c1` (configuration not stated), with 11.9%; and `COc1cc(C(=O)NC(=S)Nc2cccc(NC(=O)c3ccccc3)c2)cc(OC)c1OC`, with 8.29%.
For `C[C@@H](O[C@H]1OCCN(Cc2nn(P(=O)(O)O)c(=O)[nH]2)[C@H]1c1ccc(F)cc1)c1cc(C(F)(F)F)cc(C(F)(F)F)c1`, the “redox activity (% of DA3003)” value was 2.76% [at 25.6 µM].
Then `CC1(C)CC[C@]23CO[C@@]4(CCC5[C@@]6(C)CC[C@H](O[C@@H]7OC[C@H](O[C@@H]8O[C@H](CO)[C@@H](O)[C@H](O)[C@H]8O[C@@H]8OC[C@@H](O)[C@H](O)[C@H]8O)[C@H](O)[C@H]7O)[C@@](C)(CO)C6CC[C@@]5(C)[C@]4(C)CC2=O)[C@@H]3C1` (some centres not stated), with -0.913% [at 11.5 µM].
Consider `CC(=O)NC(C(=O)O[C@H]1CCC(C)(C)[C@@H]2CC=C3C(=O)OCC3(O)[C@@]12C)C(C)C` (some centres not stated), for which the “redox activity (% of DA3003)” value is 22.6%.
Then `Fc1ccc(N2CCCCC2)c(NC(=S)c2ccncc2)c1`, with 12%; and `COc1cccc(NCCC2(c3ccccc3)CC(C)(C)OC(C)(C)C2)c1`, with 0.126%.
`NC(=O)c1nc(Nc2ccccc2)sc1NC(=O)C1CCCCC1`: the “redox activity (% of DA3003)” value is -4.65%.
Then `O=C1c2ccc(Nc3ccc(F)cc3F)cc2CCc2ccc(OCC(O)CO)cc21` (configuration not stated), with 14.6%; and `C/C=C(/C=C(C)/C=C/C=C/C=C(\C)C(=O)C12OC1C(O)(CCO)NC2=O)C(=O)OC` (configuration not stated), with 6.43% [at 25.6 µM]; and `C[C@H]1CC[C@@]2(OC1)O[C@H]1CC3[C@@H]4CC[C@@H]5C[C@@H](O[C@@H]6O[C@H](CO)[C@@H](O[C@@H]7O[C@@H](C)[C@H](O)[C@@H](O)[C@H]7O)[C@H](O)[C@H]6O[C@@H]6O[C@H](CO)[C@@H](O)[C@H](O)[C@H]6O)CC[C@]5(C)C4CC[C@]3(C)[C@H]1[C@@H]2C` (some centres not stated), with -5.48% [at 11.5 µM].
Then `C/C=C(/C)C(=O)OC1C=C2C3C(C)C(C)C(OC(=O)C(C)C(C)O)CC3(C)CCC2(C)C2(C)CC(OC(C)=O)C3C(C)(C)C(O)C(=O)CC3(C)C12` (configuration not stated), with 1.51% [at 25.6 µM].
